Test systems include DU-145 prostate; K-562 leukemia; MALME-3M melanoma; MDA-MB-231 breast; RXF 393 renal; SF-268 CNS; SF-295 CNS; SF-539 CNS; UACC-257 melanoma; M14 melanoma.
Holding throughout (assay): NCI-60 one-dose screen, 48 h (100 = growth as untreated, 0 = no growth, -100 = all killed)
Common to all, as to conditions: 10 µM unless noted

Compounds without any hit were thinned out: in the full panel of roughly 83,000, 20% have a hit.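 The endpoint reported here, percent growth, reads 100 for growth as untreated, 0 for no net growth and -100 for all cells dead.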 Unmarked numbers belong to inactive results. Activity calls are given as the source filed them. Rule for the calls: active = growth percent below 10; inactive = the rest.

Consider `C[C@H](NC(=O)c1ccc2c(-c3ccc(C(F)(F)F)cc3)cccc2c1)c1ccccn1`, for which the growth in the experiment with DU-145 prostate is 56.4%; in the experiment on K-562 leukemia, 20.6%; in the experiment on MALME-3M melanoma, 67%; in the experiment on MDA-MB-231 breast, 59.9%; in the experiment on RXF 393 renal it was 13%; in the experiment with SF-268 CNS it was 58.9%. Moreover, the growth was 32.5% in the experiment on SF-295 CNS, 62.3% in the experiment on SF-539 CNS, 64.3% with UACC-257 melanoma and 40.7% in the experiment with M14 melanoma.
Regarding `Cc1ccc(C(=O)Nc2cc(-n3cnc(F)c3)cc(C(F)(F)F)c2)cc1C#Cc1cnc2cccnn12`, the growth with DU-145 prostate was 80.9%; in the experiment on K-562 leukemia, -9.19% (active); with MALME-3M melanoma it was -3.1% (active); in the experiment on MDA-MB-231 breast it was 49.2%; with RXF 393 renal, 57.9%; with SF-268 CNS, 91.6%. Moreover, the growth with SF-295 CNS is 63.9%; with SF-539 CNS, 3.39% (active); in the experiment with UACC-257 melanoma, 58%; in the experiment with M14 melanoma it was 17.7%.
In the case of `COc1ccc(/C=C/C(=O)c2ccc(S(=O)(=O)NCCNc3nc(N(C)C)nc(N4CCOCC4)n3)cc2)cc1`, the growth in the experiment with DU-145 prostate was 103%; with K-562 leukemia, 35.9%; in the experiment with MALME-3M melanoma, 97.5%; in the experiment on MDA-MB-231 breast it was 88.4%; in the experiment on RXF 393 renal, 92.1%; in the experiment with SF-268 CNS it was 84.1%. Besides, the growth with SF-295 CNS was 92.5%; with SF-539 CNS, 83.7%; with UACC-257 melanoma, 96.5%; in the experiment with M14 melanoma, 92.1%.
`COc1cc(CNC(=O)C[C@H](C)CCC=C(C)C)ccc1OCc1cn(-c2ccc(Br)cc2)nn1`: the growth in the experiment with DU-145 prostate was 92.7%; in the experiment on K-562 leukemia, 66.3%; in the experiment with MALME-3M melanoma, 85.4%; in the experiment on MDA-MB-231 breast, 80.6%; with RXF 393 renal it was 61.8%; in the experiment on SF-268 CNS, 71.7%. Also, the growth in the experiment on SF-295 CNS is 63.2%; with SF-539 CNS, 51.2%; with UACC-257 melanoma, 86.3%; in the experiment on M14 melanoma it was 97.2%.

The values are drawn from PubChem BioAssay (NCI).
